Experimental data: PubChem BioAssay (Tox21)
Records with an inconclusive call do not appear. Values without a mark were called inactive. The call rests on the fitted dose curve; in most records, active means well fitted cell-killing curve with a large enough effect in the repeat runs; inconclusive means weak or mixed curves, or effect the other way; inactive means flat fitted curve, though single readings scatter.

Assay: qHTS RealTime-Glo MT Cell Viability Assay in HepG2 cells - 0 hour (AID 1224889); further: nearly all actives have a fitted effect of over 50% in size
Conditions: RealTime-Glo luminescence; series mostly up to 76.8 µM; activity change, negative = cytotoxicity: at the top concentration
Description: U.S. Tox21 Program National Center for Advancing Translational Sciences [NCATS] NIH Chemical Genomics Center [NCGC] U.S. Environmental Protection Agency [EPA] National Institutes of Environmental Health Sciences [NIEHS] National Toxicology Program [NTP] U.S. Food and Drug Administration [FDA] Tox21 Assay Overview: Measure of cell viability is critical in the cell-base assay. Analysis of cell viability is necessary for the characterization of cell responses to cytotoxic drugs and environmental stress. A RealTime-Glo MT Cell Viability Assay to monitor cell viability in real time of continues cell culture during 40 hours of compound treatment was used to screen Tox21 10K library compounds in HepG2 cells. The RealTime-Glo MT Cell Viability Assay is a nonlytic, homogeneous, bioluminescent method to measure cell viability in real time using a simple, plate-based method. The assay involves adding NanoLuc luciferase and a cell-permeant prosubstrate to cells in culture. Viable cells reduce the proprietary prosubstrate to generate a substrate for NanoLuc luciferase. This substrate diffuses from cells into the surrounding culture medium, where it is rapidly used by the NanoLuc Enzyme to produce a luminescent signal. The signal correlates with the number of viable cells, making the assay well suited for cytotoxicity studies.
Tox21 Assay Protocol Summary: The mixture of HepG2 cell suspension and reagents were dispensed at 600cells/6 ul/well in 1536-well tissue culture treated black solid bottom plates using a Multidrop dispenser. After the assay plates were incubated at a 37 C/5% CO2 incubator for 5 hours, 23 nL of compounds dissolved in DMSO, positive and negative controls was transferred to the assay plate by a pintool work station. The plates were incubated at 37 C for 40 hours. The luminescence intensity were measured at 0h, 8h, 16h, 24h, 32h and 40h time points using ViewLux plate reader during compound treatment.
On the % scale 0 is the no-effect control and ±100 the full control effect.

Compound | activity change, negative = cytotoxicity
CN1CCN(C)CC1 | -16.5%
CCn1c2ccccc2c2ccccc21 | 3.2%
CCN(CCC#N)c1ccc(N=Nc2ccc([N+](=O)[O-])cc2)cc1 | -1.87%
CCC1(C)C(=O)N(Cl)C(=O)N1Cl (stereo not given) | 4.23%
CCSCC | 6.25%
C=C(C)C1CCC(C)CC1O (stereo not given) | 9.65%
C/C=C/C(=O)C1=C(C)C=CCC1(C)C | 4.7%
CO[Si](OC)(c1ccccc1)c1ccccc1 | -25.7%
CCCCCCCCCCCCCCCCC(C(=O)O)C(O)(CC(=O)O)C(=O)O (stereo not given) | -4.45% [at 35.3 µM]
O=C1C=CC(=O)N1c1cccc(N2C(=O)C=CC2=O)c1 | -5.42%
O=C(O)CN(CCCN(CC(=O)O)CC(=O)O)CC(=O)O | -28.3% [at 15.8 µM]
CC(C)(C)c1ccc(OC2CCCCC2O)cc1 (stereo not given) | 19.2%
c1ccc(-c2nc3ccccc3[nH]2)cc1 | -15.8%
C/C=C/C(=O)OCC(C)C | 12.9%
Cc1cc(Br)ccc1NC(=O)CCl | 5.64%
CCOC=C(C(=O)OCC)C(=O)OCC | 11.4%
Cc1ccc(C=O)cc1 | 19.5% [at 35.3 µM]
CCCCCCCCCCCCS(=O)(=O)Cl | -8.49% [at 15.8 µM]
Nc1c(Br)cc([N+](=O)[O-])cc1Br | -10.1%
C=CC(=O)OCCOC1C2CCC1C1CC=CC12 (stereo not given) | 5.34% [at 15.8 µM]

Compound | activity change, negative = cytotoxicity
C=COCCCC | -26.9%
C=Cc1ccncc1 | 3.41%
Nc1ccc2c(S(=O)(=O)O)cccc2c1S(=O)(=O)O | 1.35% [at 35.3 µM]
Cc1cccc2c1ccc1ccccc12 | -7.04%
[Cl][Eu]([Cl])[Cl] | -17.3%
COc1cccc(-c2ccc(/C=C\CN3CCCCCC3)cc2Cl)c1 | -1.9%
CC1CCC(C(C)(C)O)CC1 (stereo not given) | -2.14%
CCOC(=O)[C@H](C)O | 8.98%
CCCC(=O)c1cc(O)c(O)cc1O | -2.56%
O=C(O)C[C@H](O)C[C@H](O)/C=C/c1c(C2CC2)nc2ccccc2c1-c1ccc(F)cc1 | -0.353% [at 15.8 µM]
CC1=CC[C@@H](C(C)(C)O)CC1 | -19.8%
CC(=O)[C@]1(O)Cc2c(O)c3c(c(O)c2[C@@H](O[C@H]2C[C@H](N)[C@H](O)[C@H](C)O2)C1)C(=O)c1ccccc1C3=O | -4.65% [at 35.3 µM]
O=C1OCc2ccccc21 | -0.362%
CC(C=O)c1ccccc1 (stereo not given) | -4.38%
COc1c(Br)cc(Br)c(C)c1Br | -3%
CCCC(C)C=O (stereo not given) | -0.175%
CN(C)CCOc1ccc(/C(=C(/CCCl)c2ccccc2)c2ccccc2)cc1 | 2.15%
COC(=O)c1ccc([N+](=O)[O-])cc1 | -10.6%
Cc1cc(C)c(O)c(C(C)(C)C)c1 | -3.35%
C=CC(=O)O[C@H]1C[C@@H]2CC[C@@]1(C)C2(C)C | 15.8%
